High-throughput results: PubChem BioAssay, National Center for Advancing Translational Sciences (NCATS)
ALOX12 inh: inhibitors of human 12S-lipoxygenase ALOX12; P18054; purified 12hLO, xylenol orange hydroperoxide absorbance; Potency, µM (series often up to 108 µM), inactives show at the highest dose activity change, negative = inhibition, hits mostly inhibitors; hit rate 1.1% among 580,000; also: potency is read from the fitted curve at half-maximal effect
Target sequence (P18054 whole entry, looked up): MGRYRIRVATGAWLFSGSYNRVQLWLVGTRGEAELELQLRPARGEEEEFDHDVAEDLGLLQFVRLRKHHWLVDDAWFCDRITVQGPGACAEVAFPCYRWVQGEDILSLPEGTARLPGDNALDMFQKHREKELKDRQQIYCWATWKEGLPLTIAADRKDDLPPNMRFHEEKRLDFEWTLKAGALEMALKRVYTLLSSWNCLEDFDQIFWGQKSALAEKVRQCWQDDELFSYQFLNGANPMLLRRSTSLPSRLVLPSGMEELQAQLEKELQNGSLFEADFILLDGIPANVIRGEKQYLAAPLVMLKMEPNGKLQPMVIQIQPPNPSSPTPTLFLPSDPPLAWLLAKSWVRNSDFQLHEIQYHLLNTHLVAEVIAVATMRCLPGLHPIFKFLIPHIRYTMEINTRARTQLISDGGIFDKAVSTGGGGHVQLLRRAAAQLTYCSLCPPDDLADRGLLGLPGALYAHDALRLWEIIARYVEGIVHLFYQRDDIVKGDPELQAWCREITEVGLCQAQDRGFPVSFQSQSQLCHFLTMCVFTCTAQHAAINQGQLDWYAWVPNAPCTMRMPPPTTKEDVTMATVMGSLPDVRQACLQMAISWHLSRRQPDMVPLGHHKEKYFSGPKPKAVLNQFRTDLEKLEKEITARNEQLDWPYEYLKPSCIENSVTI
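Purified human 12hLO at 150 nM in 25 mM Hepes, 0.01% Triton X-100, pH 7.0, preincubated 15 min at room temperature with compound. Reaction started with 40 uM arachidonic acid, 30 min at room temperature. Hydroperoxide measured by Fe-xylenol orange, 573/405 nm absorbance ratio.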
DT40 TDP1 CPT: growth inhibition of DT40 Tdp1-/-;hTDP1 cells with camptothecin (screen for TDP1 inhibitors); AID 686979; hit rate 12% among 420,000; chicken DT40 Tdp1-/-;hTDP1 cells + 20 nM CPT, ATP luminescence, 48 h; Potency, µM (titrated, usually from 46.2 µM), for inactives: at the top dose activity change, negative = growth inhibition, actives largely listed as inhibitors; also: potency is read from the fitted curve at half-maximal effect; nearly all actives have a fitted effect of over 55% in size
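Chicken DT40 Tdp1-/- cells complemented with human TDP1, 400 cells/well, exposed to compounds plus 20 nM camptothecin for at least 48 h at 37 C; viability read as ATP content by CellTiter-Glo luminescence.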
IL-1B inflam inh: inflammasome signaling inhibition, IL-1 beta readout | THP-1 LPS/ATP IL-1B secretion, AlphaLISA, 16 h; stronger effect = lower value | activity change, % at 57.5 µM | hit rate 4.7% among 360,000 | AID 743279; in the data active = activity change below about -50%; inconclusive = mostly about -30% to -49%
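THP-1 cells pretreated 1 hr with compounds (up to 57.5 uM final), then stimulated with LPS (250 ng/mL final) plus ATP (1.25 mM final); secreted IL-1B measured by AlphaLISA after 16 hr, decreased signal indicating inhibition.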
HT1080 IDH1KD tx: kills HT-1080 cells with IDH1 knockdown; HT-1080 IDH1 knockdown viability, ATP luminescence, 48 h; Potency, µM (series often up to 46.1 µM), for inactives: at the top dose activity, negative = toxicity, actives largely listed as cytotoxic; hit rate 2% among 360,000; AID 686971;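 also: potency is read from the fitted curve at half-maximal effect; 0% = DMSO wells and -100% = cell-free medium wells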
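Cytotoxicity counter-line: IDH1KD HT-1080, 48 h, CellTiter-Glo. Curves classed by r2, magnitude and activity.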
DT40 TDP1 no CPT: qHTS for Inhibitors of human tyrosyl-DNA phosphodiesterase 1 (TDP1): qHTS in cells in absence of CPT | Potency, µM (highest dose often 46.2 µM), for inactives: at the highest dose activity change, negative = growth inhibition, usual class: inhibitors | hit rate 15% among 420,000 | DT40 Tdp1-/- hTDP1 cells, no CPT, ATP luminescence, 48 h | AID 686978, 2013; also: potency is read from the fitted curve at half-maximal effect; nearly all actives have a fitted effect of over 55% in size
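Camptothecin absent (DMSO only). Human TDP1-complemented DT40 knockout cells, 400 cells/well, 37 °C for minimum 48 hr; ATP measured via CellTiter-Glo, 30 min dark incubation, luminescence.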
HT1080-NT tox: kills 2HG-producing HT-1080-NT fibrosarcoma cells; Potency, µM (doses to about 46.1 µM), inactives show top-dose activity, negative = less viability, actives largely listed as cytotoxic; AID 686970; hit rate 1.6% among 360,000; HT-1080-NT fibrosarcoma viability, CellTiter-Glo ATP luminescence, 48 h;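 also: NT is the 2HG producing partner of a matched IDH1 knockdown line; potency is read from the fitted curve at half-maximal effect; 0% = DMSO-treated cells and -100% = media-only wells without cells; nearly all actives have a fitted effect of over 55% in size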
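750 cells/well, RPMI + 5% FBS; 2 h settle, compound pin-transfer, 48 h at 37 degrees C. CellTiter-Glo 10 min RT, luminescence. Normalized to DMSO and media-only wells.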
An asterisk follows results filed as active; ? = inconclusive; . = no result shown; [ ] = another dose, or the depositor's remark. The full list was thinned out, with hits kept by preference. Unless noted, calls follow the shape of the dose curve; as a rule, active = well fitted curve in the direction sought with a large enough effect; inconclusive = small, poorly fitted or top-dose-only effect, or another doubt; inactive = no such curve, though single readings can be large; an effect the other way counts as inactive or inconclusive. Unless noted, % is scaled to controls: 0 for no effect and ±100 for the full control effect.

SMILES	ALOX12 inh	DT40 TDP1 CPT	IL-1B inflam inh	HT1080 IDH1KD tx	DT40 TDP1 no CPT	HT1080-NT tox
CN(C)/C=C/C(=O)c1ccc(-n2cccc2)cc1	?	-5%	20	0%	-5%	-5%
CC(C)C(=O)N1CCC2(CCC(=O)N(Cc3ccccc3)CC2)CC1	16%	.	.	.	.	.
O=C1NC(=Nc2ccc(F)cc2)SC1Cc1ccc(F)cc1 (centres undefined)	46%	?	?	7%	?	11%
CCOc1ccc(NC(=O)c2ccc(Cl)c(-n3c(C)nc4cccnc43)c2)cc1	-8%	.	.	.	.	.
CN(Cc1cc(-c2ccccc2)no1)Cc1ncccc1C(=O)O	30%	.	.	.	.	.
CN1CCC(NCCC(c2ccc(F)cc2)c2ccc(Cl)cc2)CC1 (centres undefined)	0%	5.8µM*	-103*	5.2µM*	5.8µM*	4.1µM*
CNC(=S)NNC(=O)CCn1nc(C)c(Br)c1C	21%	?	0	16µM*	?	11µM*
CN1CCN(CCNC(=O)c2ccc3nc(-c4ccc(F)cc4)c(-c4ccc(F)cc4)nc3c2)CC1	0%	?	-53*	23µM*	?	18µM*
CCC1=Nc2cc(C(=O)NCCc3ccccc3)ccc2Sc2ccc(Cl)cc21	?	8.2µM*	.	.	6.5µM*	.
CC1=NN(c2ccc(Cl)cc2)C(=O)C1C(c1cccc(O)c1)c1c(C)[nH]n(-c2ccc(Cl)cc2)c1=O (centres undefined)	.	?	0	?	?	16µM*
COc1ccc(/C=C/C(=O)Nc2ccc(S(=O)(=O)N3CCOCC3)cc2)c(OC)c1	16%	?	-13	-1%	18µM*	-12%
CC1CCN(S(=O)(=O)c2ccc3c(c2)c(=O)c(C(=O)NCc2ccc(Cl)cc2)cn3C)CC1	?	-27%	.	.	4.6µM*	.
CNC(=O)CN(c1ccc(C23CC4CC(CC(C4)C2)C3)cc1)S(C)(=O)=O	-4%	?	-6	-9%	26µM*	-10%
COc1cccc(NC(=S)NC(=O)/C=C/c2ccco2)c1	0%	18µM*	32	6.5µM*	15µM*	21µM*
COc1cc(OC)c2ccc(=O)oc2c1C(CC(=O)N1CCN(c2ccccc2)CC1)c1ccc2c(c1)OCO2 (centres undefined)	-6%	?	-25	-4%	?	8%
Cc1cccc(S(=O)(=O)Nc2nc3ccccc3nc2NCc2ccccc2Cl)c1	-29%	.	.	.	.	.
CC1CCN(C(=O)CSc2c3c(nc4ccc(Cl)cc24)CCCC3)CC1	?	21µM*	.	.	16µM*	.
Cc1ccc(C=Nc2ccc(Nc3ccccc3)cc2)s1	40µM*	.	.	.	.	.
C[C@H](CO)N1C[C@H](C)[C@@H](CN(C)S(=O)(=O)c2ccc(-c3ccccc3)cc2)OCc2cn(nn2)CCCC1=O	?	-26%	16	9%	?	10%
CCOC(=O)c1cccc(NS(=O)(=O)c2cc3c(cc2C)NC(=O)CO3)c1	-17%	18µM*	.	.	18µM*	.
Cc1cc(C)nc(-n2nc(C)c(Br)c2Nc2ccc(Br)cc2)n1	-1%	?	?	-17%	?	-7%
CCNC(=O)N[C@H]1CC[C@]2(C)CCC([C@H](C)C(=O)NCc3ccccc3OC)[C@H](O)[C@H]2[C@@H]1C (some centres undefined)	2%	.	.	.	.	.
O=C(Nc1nccs1)C1CC(=O)N(Cc2ccccn2)C1 (centres undefined)	-4%	.	.	.	.	.
COc1ccccc1CNC[C@H]1O[C@H](Cc2cc(CN(C)Cc3ccccc3)on2)CC[C@@H]1O	46%	.	.	.	.	.
Nc1nc(CN2CCN(C(=O)c3cc(F)cc(F)c3)CC2)nc2ccccc12	78%	.	.	.	.	.
SMILES	ALOX12 inh	DT40 TDP1 CPT	IL-1B inflam inh	HT1080 IDH1KD tx	DT40 TDP1 no CPT	HT1080-NT tox
Cc1ccccc1CN(C)C[C@H]1OCc2cnnn2CCCC(=O)N([C@@H](C)CO)C[C@@H]1C	?	-1%	29	1%	-5%	-2%
C=CCNC(=O)COC(=O)c1cc(C)nc2ccccc12	5%	.	.	.	.	.
CCOC(=O)Oc1c(OC)cc(C(=O)O[C@@H]2C[C@@H]3CN4CCc5c([nH]c6cc(OC)ccc56)[C@H]4C[C@@H]3[C@H](C(=O)OC)[C@H]2OC)cc1OC	?	23µM*	0	?	13µM*	15µM*
COc1ccc(/C(C)=N/NC(=O)CNC(=O)/C=C\c2ccco2)cc1	-10%	13µM*	84	-1%	9.2µM*	0%
Cc1ccc(NS(=O)(=O)c2cccc(C(=O)NC3CCN(Cc4ccccc4)CC3)c2)c(C)c1	45%	9.2µM*	?	?	?	?
O=C(CSc1ncnc2ccccc12)Nc1cccc(S(=O)(=O)N2CCOCC2)c1	1%	-19%	?	-10%	16µM*	-4%
COc1ccc(OC)c(-c2cc3ccc(OC)cc3oc2=O)c1	55%	.	.	.	.	.
Cc1c(C(=O)NCc2ccc(F)cc2)oc2ccc(S(=O)(=O)N3CCCCC3)cc12	?	23µM*	.	.	?	.
COc1ccc(-c2nc(CN3CCC(C(=O)NCCCN4CCN(c5ccccc5F)CC4)CC3)c(C)o2)cc1OC	-10%	?	.	.	1.2µM*	.
CSC(=S)N/N=C/c1ccc(Br)cc1	-1%	-29%	13	2%	17%	7%
CCOc1ccc2oc(=O)cc(CN3CCN(Cc4ccc(F)cc4)CC3)c2c1	?	16µM*	.	.	23µM*	.
O=C(NCCC1CCCCN1S(=O)(=O)c1ccccc1)C(=O)Nc1ccc(F)cc1 (centres undefined)	37%	?	?	-3%	?	3%
Cc1ccc(-c2ccc3nnc(CNC(=O)c4cc(F)ccc4F)n3n2)cc1	4%	.	.	.	.	.
O=C(O)c1ccc(NC(=O)c2cn(-c3ccccc3)nc2-c2cccc(Cl)c2)cc1	?	?	21	?	3.7µM*	?
CCN(CC)S(=O)(=O)c1cc(C(=O)Nc2cc(C)on2)ccc1Cl	-5%	-27%	-6	-10%	?	2%
CC(=O)c1cccc(Nc2nc(-c3cccc(C)c3)nc3ccccc23)c1	6.3µM*	21µM*	.	.	5.8µM*	.
CCCn1c(SCC(=O)Nc2nc3c(s2)CCCC3)nc2c1c(=O)n(C)c(=O)n2C	0%	12µM*	16	2%	15µM*	-1%
CCc1ccc2c(c1)NC(=O)C2(C)Cc1ccc(C(F)(F)F)o1 (centres undefined)	?	23µM*	4	?	?	-29%
COc1ccccc1NC(=O)c1cnc(Nc2ccccc2OC)c2ccccc12	-7%	1.6µM*	33	?	1.2µM*	3.7µM*
O=C(c1ccc(C(F)(F)F)cc1)N1CCC(=O)N(C(CO)Cc2ccccc2)CC1 (centres undefined)	-8%	?	29	0%	?	10%
CC(C)(C)c1ccc(OCCCn2ccnc2)cc1	-26%	-3%	-68*	-24%	?	-12%
